Assays:
[1] = molecular target: Calcium/calmodulin-dependent protein kinase type II subunit alpha (Homo sapiens) (UniProt Q9UQM7); settings: at 1 µM;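 note: reported value is a mean percent inhibition of CAMK2A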
[2] = molecular target: Calcium/calmodulin-dependent protein kinase type II subunit delta (Homo sapiens) (UniProt Q13557); settings: at 0.1 µM
[3] = molecular target: Calcium/calmodulin-dependent protein kinase type II subunit delta (Homo sapiens) (UniProt Q13557); settings: at 1 µM
[4] = molecular target: T1, Calcium/calmodulin-dependent protein kinase type IV (Homo sapiens) (UniProt Q16566); settings: at 0.1 µM
T1 sequence (whole entry): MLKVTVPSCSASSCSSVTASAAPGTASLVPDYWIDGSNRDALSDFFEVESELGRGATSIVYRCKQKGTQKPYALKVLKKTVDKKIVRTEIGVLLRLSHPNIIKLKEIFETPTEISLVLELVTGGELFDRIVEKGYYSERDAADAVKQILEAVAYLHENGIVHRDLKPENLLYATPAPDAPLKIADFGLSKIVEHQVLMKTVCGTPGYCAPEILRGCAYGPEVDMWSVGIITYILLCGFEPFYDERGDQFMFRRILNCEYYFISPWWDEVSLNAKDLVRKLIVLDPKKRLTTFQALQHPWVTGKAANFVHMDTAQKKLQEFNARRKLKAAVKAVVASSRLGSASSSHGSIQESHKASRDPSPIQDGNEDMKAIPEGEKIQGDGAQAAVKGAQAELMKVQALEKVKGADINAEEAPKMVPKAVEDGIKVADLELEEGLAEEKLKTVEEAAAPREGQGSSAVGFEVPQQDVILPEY

[5] = molecular target: T1, Calcium/calmodulin-dependent protein kinase type IV (Homo sapiens); settings: at 1 µM
[6] = molecular target: T2, Serine/threonine-protein kinase Chk1 (Homo sapiens) (UniProt O14757); settings: at 0.1 µM
T2 sequence (whole entry): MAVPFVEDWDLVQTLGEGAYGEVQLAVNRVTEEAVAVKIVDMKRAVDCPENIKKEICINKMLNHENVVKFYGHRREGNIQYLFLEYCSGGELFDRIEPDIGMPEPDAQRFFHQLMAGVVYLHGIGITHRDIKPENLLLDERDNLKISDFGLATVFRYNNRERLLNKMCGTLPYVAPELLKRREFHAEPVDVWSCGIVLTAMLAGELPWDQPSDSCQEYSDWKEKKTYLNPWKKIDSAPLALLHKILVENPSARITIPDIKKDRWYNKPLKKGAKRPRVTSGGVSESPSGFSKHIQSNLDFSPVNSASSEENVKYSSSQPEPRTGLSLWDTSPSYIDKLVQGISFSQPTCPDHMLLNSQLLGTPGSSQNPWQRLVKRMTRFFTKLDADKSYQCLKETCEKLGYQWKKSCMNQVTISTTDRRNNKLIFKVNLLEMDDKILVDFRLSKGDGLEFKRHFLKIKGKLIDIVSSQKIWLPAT

[7] = molecular target: T2, Serine/threonine-protein kinase Chk1 (Homo sapiens); settings: at 1 µM
[8] = molecular target: Serine/threonine-protein kinase Chk2 (Homo sapiens) (UniProt O96017); settings: at 0.1 µM
[9] = molecular target: Serine/threonine-protein kinase Chk2 (Homo sapiens) (UniProt O96017); settings: at 1 µM
[10] = molecular target: Death-associated protein kinase 1 (Homo sapiens) (UniProt P53355); settings: at 0.1 µM
[11] = molecular target: Death-associated protein kinase 1 (Homo sapiens) (UniProt P53355); settings: at 1 µM
[12] = molecular target: T3, Serine/threonine-protein kinase DCLK2 (Homo sapiens) (UniProt Q8N568); settings: at 0.1 µM
T3 sequence (whole entry): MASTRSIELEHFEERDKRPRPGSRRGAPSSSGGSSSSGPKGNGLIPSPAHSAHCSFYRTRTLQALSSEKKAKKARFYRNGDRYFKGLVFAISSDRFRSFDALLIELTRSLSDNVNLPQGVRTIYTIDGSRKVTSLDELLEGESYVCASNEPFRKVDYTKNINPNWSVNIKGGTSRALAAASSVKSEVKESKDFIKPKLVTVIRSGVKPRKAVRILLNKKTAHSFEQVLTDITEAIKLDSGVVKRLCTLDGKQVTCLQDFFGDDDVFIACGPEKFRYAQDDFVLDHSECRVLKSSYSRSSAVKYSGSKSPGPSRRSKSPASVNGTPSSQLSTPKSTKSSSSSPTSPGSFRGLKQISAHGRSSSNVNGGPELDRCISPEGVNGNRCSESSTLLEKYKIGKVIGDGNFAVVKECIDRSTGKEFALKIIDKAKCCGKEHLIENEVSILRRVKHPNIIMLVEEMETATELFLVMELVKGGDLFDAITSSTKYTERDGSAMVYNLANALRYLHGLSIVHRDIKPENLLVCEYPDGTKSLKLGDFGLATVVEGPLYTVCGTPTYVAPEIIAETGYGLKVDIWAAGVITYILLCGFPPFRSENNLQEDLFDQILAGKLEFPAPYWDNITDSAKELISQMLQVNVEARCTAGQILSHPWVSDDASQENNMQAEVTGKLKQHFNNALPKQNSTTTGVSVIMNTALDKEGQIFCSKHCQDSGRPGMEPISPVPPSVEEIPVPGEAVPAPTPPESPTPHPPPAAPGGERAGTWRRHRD

[13] = molecular target: T3, Serine/threonine-protein kinase DCLK2 (Homo sapiens); settings: at 1 µM
[14] = molecular target: MAP kinase-activated protein kinase 2 (Homo sapiens) (UniProt P49137); settings: at 0.1 µM
[15] = molecular target: MAP kinase-activated protein kinase 2 (Homo sapiens) (UniProt P49137); settings: at 1 µM
[16] = molecular target: MAP kinase-activated protein kinase 3 (Homo sapiens) (UniProt Q16644); settings: at 0.1 µM
[17] = molecular target: MAP kinase-activated protein kinase 3 (Homo sapiens) (UniProt Q16644); settings: at 1 µM
[18] = molecular target: Serine/threonine-protein kinase MARK1 (Homo sapiens) (UniProt Q9P0L2); settings: at 0.1 µM
[19] = molecular target: Serine/threonine-protein kinase MARK1 (Homo sapiens) (UniProt Q9P0L2); settings: at 1 µM
[20] = molecular target: MAP/microtubule affinity-regulating kinase 3 (Homo sapiens) (UniProt P27448); settings: at 0.1 µM;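 note: mean percent inhibition of MARK3 kinase activity, measured within the GSK PKIS screening panel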
Sequence of MAP/microtubule affinity-regulating kinase 3 (Homo sapiens) (P27448 whole entry, looked up): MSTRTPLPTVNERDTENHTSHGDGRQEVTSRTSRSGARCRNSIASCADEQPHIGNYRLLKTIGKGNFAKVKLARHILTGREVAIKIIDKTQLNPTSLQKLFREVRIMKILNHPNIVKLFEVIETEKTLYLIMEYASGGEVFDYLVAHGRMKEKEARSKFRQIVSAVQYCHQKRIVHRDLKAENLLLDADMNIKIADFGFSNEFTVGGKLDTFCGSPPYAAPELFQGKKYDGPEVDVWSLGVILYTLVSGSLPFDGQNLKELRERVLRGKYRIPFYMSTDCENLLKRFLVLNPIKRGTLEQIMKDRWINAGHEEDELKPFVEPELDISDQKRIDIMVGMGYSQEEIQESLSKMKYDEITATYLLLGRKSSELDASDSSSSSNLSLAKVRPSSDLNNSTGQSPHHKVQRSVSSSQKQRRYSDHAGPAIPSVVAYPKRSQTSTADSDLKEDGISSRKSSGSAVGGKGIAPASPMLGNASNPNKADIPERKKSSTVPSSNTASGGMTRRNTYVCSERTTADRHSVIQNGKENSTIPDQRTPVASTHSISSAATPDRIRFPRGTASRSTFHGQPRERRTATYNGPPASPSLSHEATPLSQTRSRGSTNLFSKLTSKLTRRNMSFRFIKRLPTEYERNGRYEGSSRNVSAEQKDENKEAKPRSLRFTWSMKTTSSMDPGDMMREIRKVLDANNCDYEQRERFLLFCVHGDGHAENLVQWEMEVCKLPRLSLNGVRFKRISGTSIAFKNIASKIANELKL

Sequence of MAP kinase-activated protein kinase 3 (Homo sapiens) (Q16644 whole entry, looked up): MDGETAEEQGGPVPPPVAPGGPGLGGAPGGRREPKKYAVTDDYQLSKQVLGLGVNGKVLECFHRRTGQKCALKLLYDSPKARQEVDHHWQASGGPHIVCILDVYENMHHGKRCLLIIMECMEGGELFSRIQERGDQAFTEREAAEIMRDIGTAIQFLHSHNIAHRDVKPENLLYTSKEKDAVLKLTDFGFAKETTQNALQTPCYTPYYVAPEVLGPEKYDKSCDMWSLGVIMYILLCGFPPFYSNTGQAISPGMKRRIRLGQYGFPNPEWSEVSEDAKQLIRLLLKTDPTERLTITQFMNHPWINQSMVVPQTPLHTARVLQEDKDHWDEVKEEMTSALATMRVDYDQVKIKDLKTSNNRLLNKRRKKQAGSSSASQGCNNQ
Sequence of Calcium/calmodulin-dependent protein kinase type II subunit alpha (Homo sapiens) (Q9UQM7 whole entry): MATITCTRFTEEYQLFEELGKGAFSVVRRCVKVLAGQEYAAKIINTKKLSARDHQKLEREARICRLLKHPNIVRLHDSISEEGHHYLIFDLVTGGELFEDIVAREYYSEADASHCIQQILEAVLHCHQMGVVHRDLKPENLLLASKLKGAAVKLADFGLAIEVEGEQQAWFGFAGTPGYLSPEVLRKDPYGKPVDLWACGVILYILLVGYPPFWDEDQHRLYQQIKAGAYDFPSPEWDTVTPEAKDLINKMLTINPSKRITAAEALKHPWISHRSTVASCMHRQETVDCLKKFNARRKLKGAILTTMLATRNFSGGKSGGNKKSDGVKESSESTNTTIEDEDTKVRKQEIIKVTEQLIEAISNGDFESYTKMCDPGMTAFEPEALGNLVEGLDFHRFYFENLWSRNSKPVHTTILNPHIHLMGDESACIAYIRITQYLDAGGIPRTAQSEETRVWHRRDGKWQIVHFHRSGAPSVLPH
Sequence of MAP kinase-activated protein kinase 2 (Homo sapiens) (P49137 whole entry, looked up): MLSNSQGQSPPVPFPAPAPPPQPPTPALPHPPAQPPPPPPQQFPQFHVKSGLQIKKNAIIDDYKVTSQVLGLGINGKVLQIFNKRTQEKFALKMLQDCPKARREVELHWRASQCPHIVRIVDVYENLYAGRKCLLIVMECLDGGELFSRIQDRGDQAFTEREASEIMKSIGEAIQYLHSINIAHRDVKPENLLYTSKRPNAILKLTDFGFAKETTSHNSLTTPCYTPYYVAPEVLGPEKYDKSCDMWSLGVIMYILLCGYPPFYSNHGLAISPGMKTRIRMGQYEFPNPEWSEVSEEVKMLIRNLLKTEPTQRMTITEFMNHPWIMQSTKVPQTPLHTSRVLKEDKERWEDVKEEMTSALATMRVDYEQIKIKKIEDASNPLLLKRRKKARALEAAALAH
Sequence of Calcium/calmodulin-dependent protein kinase type II subunit delta (Homo sapiens) (Q13557 whole entry): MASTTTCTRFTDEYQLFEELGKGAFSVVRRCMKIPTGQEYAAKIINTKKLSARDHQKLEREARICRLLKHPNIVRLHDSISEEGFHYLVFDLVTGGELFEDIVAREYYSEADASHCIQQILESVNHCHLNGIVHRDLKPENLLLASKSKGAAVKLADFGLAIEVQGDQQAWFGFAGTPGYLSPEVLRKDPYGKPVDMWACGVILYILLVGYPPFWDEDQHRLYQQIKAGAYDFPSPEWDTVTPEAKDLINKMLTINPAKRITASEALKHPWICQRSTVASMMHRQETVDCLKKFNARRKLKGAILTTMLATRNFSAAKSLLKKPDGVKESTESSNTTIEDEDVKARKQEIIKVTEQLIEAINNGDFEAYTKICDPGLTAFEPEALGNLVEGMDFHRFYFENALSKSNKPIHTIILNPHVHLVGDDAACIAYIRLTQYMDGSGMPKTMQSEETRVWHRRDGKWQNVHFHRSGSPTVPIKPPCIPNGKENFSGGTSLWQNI
Sequence of Serine/threonine-protein kinase Chk2 (Homo sapiens) (O96017 whole entry): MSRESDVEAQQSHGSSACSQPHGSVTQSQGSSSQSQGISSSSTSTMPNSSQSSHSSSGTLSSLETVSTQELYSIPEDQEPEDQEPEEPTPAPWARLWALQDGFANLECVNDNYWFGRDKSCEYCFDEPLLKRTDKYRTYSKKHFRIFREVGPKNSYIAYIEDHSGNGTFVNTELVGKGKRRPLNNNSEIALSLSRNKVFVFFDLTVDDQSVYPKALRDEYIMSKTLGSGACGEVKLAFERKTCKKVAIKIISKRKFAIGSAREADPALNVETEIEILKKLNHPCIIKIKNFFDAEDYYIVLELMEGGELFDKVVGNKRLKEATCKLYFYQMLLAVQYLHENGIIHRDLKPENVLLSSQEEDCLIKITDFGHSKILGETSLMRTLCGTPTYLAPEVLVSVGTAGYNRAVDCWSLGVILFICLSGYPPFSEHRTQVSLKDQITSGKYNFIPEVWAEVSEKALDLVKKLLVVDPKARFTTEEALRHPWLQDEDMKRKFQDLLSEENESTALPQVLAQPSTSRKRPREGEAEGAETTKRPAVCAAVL
Sequence of Serine/threonine-protein kinase MARK1 (Homo sapiens) (Q9P0L2 whole entry, looked up): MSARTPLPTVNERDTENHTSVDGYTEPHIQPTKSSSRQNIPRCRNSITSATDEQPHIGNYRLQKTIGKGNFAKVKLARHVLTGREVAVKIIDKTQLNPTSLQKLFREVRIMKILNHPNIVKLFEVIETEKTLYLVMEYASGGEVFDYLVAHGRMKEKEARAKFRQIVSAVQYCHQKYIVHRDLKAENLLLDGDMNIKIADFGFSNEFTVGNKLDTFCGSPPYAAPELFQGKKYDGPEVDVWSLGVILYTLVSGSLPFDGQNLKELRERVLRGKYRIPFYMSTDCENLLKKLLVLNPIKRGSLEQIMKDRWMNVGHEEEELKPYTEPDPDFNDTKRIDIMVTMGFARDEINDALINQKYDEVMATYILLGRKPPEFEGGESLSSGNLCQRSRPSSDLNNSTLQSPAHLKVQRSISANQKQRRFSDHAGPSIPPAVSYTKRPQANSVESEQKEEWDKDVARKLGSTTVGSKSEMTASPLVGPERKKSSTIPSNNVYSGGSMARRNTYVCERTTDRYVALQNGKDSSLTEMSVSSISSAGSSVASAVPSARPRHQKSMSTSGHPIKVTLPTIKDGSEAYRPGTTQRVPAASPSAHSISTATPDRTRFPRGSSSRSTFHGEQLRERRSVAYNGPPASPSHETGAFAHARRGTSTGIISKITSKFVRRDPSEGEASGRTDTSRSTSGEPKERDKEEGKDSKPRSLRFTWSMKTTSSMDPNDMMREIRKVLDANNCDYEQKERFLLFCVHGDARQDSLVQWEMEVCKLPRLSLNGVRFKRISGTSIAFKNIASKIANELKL

| SMILES | inhibition [1] | inhibition [2] | inhibition [3] | inhibition [4] | inhibition [5] | inhibition [6] | inhibition [7] | inhibition [8] | inhibition [9] | inhibition [10] | inhibition [11] | inhibition [12] | inhibition [13] | inhibition [14] | inhibition [15] | inhibition [16] | inhibition [17] | inhibition [18] | inhibition [19] | inhibition [20] |
| --- | --- | --- | --- | --- | --- | --- | --- | --- | --- | --- | --- | --- | --- | --- | --- | --- | --- | --- | --- | --- |
| CC(=O)Nc1cccc(C#Cc2cncnc2Nc2ccc(OCc3cccc(F)c3)c(Cl)c2)n1 | 1.27% | -0.74% | -2.74% | -4.11% | -7.03% | 7.14% | 5.32% | 3.3% | 4.37% | 7.49% | 7.63% | 5.73% | 7.65% | 2.15% | 2.54% | 5.56% | 5.33% | 1.05% | 1.12% | 0.78% |
| CCn1c(-c2nonc2N)nc2cnc(Oc3cccc(NC(=O)c4ccc(OCCN5CCOCC5)cc4)c3)cc21 | 2.17% | 1.77% | 4% | 2.08% | 2.49% | -8.33% | 4.37% | 3.15% | 13.3% | -1.49% | -1.31% | 0.99% | 2.71% | 1.4% | 0.54% | 3.45% | 3.54% | 3.31% | 13.3% | 0.46% |
| CCN1CCC(CC(=O)Nc2n[nH]c3nc(-c4cccs4)c(Br)cc23)CC1 | -1.26% | -1.29% | 7.67% | 0.29% | -0.89% | 2.28% | 2.57% | -3.64% | -3.75% | 0.43% | 1.46% | 0.63% | 0.11% | -2.22% | -2.04% | -2.21% | -2.44% | -2.56% | -1.05% | 1% |
| CNC(=O)c1cncc(/C=C/c2c(Cl)cccc2Cl)c1 | 4.95% | 3.11% | 8.55% | 0.01% | 3.19% | 0.16% | 4.57% | 2.6% | 9.62% | 2.23% | 0.5% | -4.5% | -0.73% | 0.7% | 2.98% | 2.14% | 1.96% | 2.05% | 2.47% | 1.82% |
| CS(=O)(=O)CCNCc1ccc(-c2ccc3ncnc(Nc4ccc(OCc5cccc(F)c5)c(C(F)(F)F)c4)c3c2)o1 | 3.37% | 3.17% | 2.68% | 0.52% | -0.06% | 8.99% | 11.5% | 6.84% | 7.75% | 11.7% | 12.3% | 3.73% | 0.98% | 4.67% | 4.5% | 10% | 11.2% | 3.68% | 3.33% | 1.95% |
| Cc1nn(C)c2cc(N(C)c3ccnc(Nc4cccc(S(N)(=O)=O)c4)n3)ccc12 | 1.72% | 2.35% | 3.73% | 1.4% | 1.88% | 4.46% | 56% | 6.25% | 9.6% | 8.62% | 8.09% | 0.57% | 0.12% | 3.83% | 3.29% | 8.73% | 11% | 3.07% | 4.05% | 0.92% |
| CCn1c(-c2nonc2N)nc2cncc(C(=O)N3CC[C@H](N)C3)c21 | 3.64% | 4.1% | 4.33% | 1.7% | -0.55% | 4.56% | 6.37% | 1.1% | 1.86% | 5.74% | 8.64% | 0.17% | -0.36% | 1.77% | 1.78% | 3.01% | 4.01% | 4.67% | 12.8% | 3.75% |

Reference: ChEMBL document CHEMBL1961873, “Compounds: GSK PKIS; Assays: Nanosyn kinase panel” (2012)
